These results are taken from PubChem BioAssay (Tox21).

A short description of experiment [1]: qHTS assay to identify aromatase inhibitors - cell viability counter screen (AID 743084).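 Note: cells stimulated with testosterone during compound exposure; nearly all actives have a fitted effect of over 55% in size.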 Note: potency is the fitted concentration of half-maximal effect.
In experiment [2] the target is Aryl hydrocarbon receptor (Homo sapiens) (UniProt P35869). Briefly: qHTS assay to identify small molecule that activate the aryl hydrocarbon receptor (AhR) signaling pathway (AID 743085).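 For activation: HG2L7.5c1 human HepG2 liver cells with stably integrated DRE-driven firefly reporter; series mostly up to about 70 µM.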 Note: nearly all actives have a fitted effect of over 15% in size. Note: potency is the fitted concentration of half-maximal effect. The gist of the method:
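HepG2 cells stably carrying a 20-DRE firefly luciferase reporter (HG2L7.5c1) treated with compound for 24 hr at 37C. Luciferase read by ONE-Glo luminescence, with CellTiter-Fluor viability read first.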
For orientation: qHTS replaces the single test concentration by a dilution series.

Experiment [3] can be described thus: qHTS assay to identify small molecule antagonists of the peroxisome proliferator-activated receptor gamma (PPARg) signaling pathway - cell viability counter screen (AID 743194). Note: nearly all actives have a fitted effect of over 55% in size. Note: potency is the fitted concentration of half-maximal effect. The settings on record: Potency: co-treated with 50 nM rosiglitazone. A digest of the protocol:
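Cytotoxicity counter screen in PPARg-bla HEK293H cells, same wells as reporter assay. Compounds plus 50 nM rosiglitazone (final) for 17 h at 37 C, then viability read by CellTiter-Glo luminescence.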

Experiment [4] can be described thus: qHTS assay for small molecule agonists of the antioxidant response element (ARE) signaling pathway (AID 743202; active = well fitted activation curve with a large enough effect in the signal ratio in the repeat runs, not every such curve was filed as active; the % refers to the signal ratio). A digest of the protocol:
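HepG2 ARE-bla cells; 16 h treatment at 37 C; FRET-based beta-lactamase fluorescence read after 2 h substrate incubation at room temperature.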

Experiment [5] can be described thus: qHTS assay for small molecule activators of the heat shock response signaling pathway (AID 743210; active = well fitted activation curve with a large enough effect in the signal ratio in the repeat runs, with a control signal flat, not every such curve was filed as active; the % refers to the signal ratio;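 note: HeLa cells with beta-lactamase reporter driven by heat shock elements; series mostly up to about 63 µM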). The gist of the method: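 Following overnight attachment, HSE-bla HeLa cells received test compounds for 5 h at 37 C; beta-lactamase activity was then detected via FRET substrate fluorescence.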
Experiment [6] in a line: qHTS assay to identify small molecule agonists of the peroxisome proliferator-activated receptor delta (PPARd) signaling pathway - cell viability counter screen (AID 743211). Note: nearly all actives have a fitted effect of over 55% in size. The gist of the method: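 PPARd-bla HEK293H cells (3000/well) were pre-incubated 5 h at 37 C, then exposed to compound for 17 h at 37 C. After 2 h with LiveBLAzer substrate, CellTiter-Glo was added to the same wells; luminescence read after 30 min at room temperature.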

Experiment [7] concerns the target Peroxisome proliferator-activated receptor delta (Homo sapiens) (UniProt Q03181). Briefly: qHTS assay to identify small molecule agonists of the peroxisome proliferator-activated receptor delta (PPARd) signaling pathway (AID 743212; calls by dose curve). A digest of the protocol: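 Tox21 library screened in GeneBLAzer PPARd UAS-bla HEK293H cells. After compound treatment at 37 C, a FRET-based beta-lactamase substrate was applied for 2 h and fluorescence recorded.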

A short description of experiment [8]: qHTS assay to identify small molecule antagonists of the peroxisome proliferator-activated receptor delta (PPARd) signaling pathway - cell viability counter screen (AID 743213). Note: nearly all actives have a fitted effect of over 50% in size. Note: potency is the fitted concentration of half-maximal effect. The gist of the method: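 In this counter screen, HEK293H cells carrying a UAS-beta-lactamase reporter are co-treated with test compounds and 300 nM L165041 (final) for 17 h at 37 C; cell viability is quantified by CellTiter-Glo luminescence.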

Experiment [9] has as its target Peroxisome proliferator-activated receptor delta (Homo sapiens) (UniProt Q03181). The experiment in a line: qHTS assay to identify small molecule antagonists of the peroxisome proliferator-activated receptor delta (PPARd) signaling pathway (AID 743215; active = well fitted inhibition curve with a large enough effect in the signal ratio in the repeat runs, not every such curve was filed as active; the % refers to the signal ratio;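 note: cells stimulated with agonist L165041 at 300 nM final during compound exposure; series mostly up to about 62 µM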). A digest of the protocol: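 Here, a reporter line (HEK293H, beta-lactamase under a UAS) measures PPARd signaling. Compounds are tested against agonist L165041 at 300 nM final concentration over 17 h at 37 C, with fluorescence read after substrate.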

A short description of experiment [10]: qHTS assay to identify small molecule agonists of the farnesoid-X-receptor (FXR) signaling pathway - cell viability counter screen (AID 743218). Note: nearly all actives have a fitted effect of over 45% in size. Note: potency is the fitted concentration of half-maximal effect. The gist of the method:
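Quantitative HTS counter screen measuring ATP-based viability via CellTiter-Glo luminescence in HEK 293T cells carrying a UAS-driven beta-lactamase reporter, after 16 h compound exposure at 37 C.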

The target in experiment [11] is Bile acid receptor (Homo sapiens) (UniProt Q96RI1). The experiment in a line: qHTS assay to identify small molecule agonists of the farnesoid-X-receptor (FXR) signaling pathway (AID 743220; active = well fitted activation curve with a large enough effect in the signal ratio in the repeat runs, not every such curve was filed as active; the % refers to the signal ratio). A digest of the protocol:
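FXR-UAS-bla HEK 293T cells carrying a UAS-driven beta-lactamase reporter were plated for 5 h at 37C/5% CO2, then exposed to DMSO-dissolved Tox21 10K compounds for 16 h at 37C. A LiveBLAzer B/G FRET substrate was loaded for 2 h at room temperature before fluorescence reading.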

Experiment [12] can be described thus: qHTS assay to identify small molecule antagonists of the farnesoid-X-receptor (FXR) signaling pathway - cell viability counter screen (AID 743221; active = well fitted cell-killing curve with a large enough effect in the repeat runs, not every such curve was filed as active; note: nearly all actives have a fitted effect of over 50% in size; note: potency is the fitted concentration of half-maximal effect). A digest of the protocol:
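GeneBLAzer FXR-UAS-bla HEK 293T cells, compound plus chenodeoxycholic acid (50 uM final), 16 h at 37 C. CellTiter-Glo added to the same wells after the beta-lactamase read; luminescence read after 30 min at room temperature as viability.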

The target in experiment [13] is Vitamin D3 receptor (Homo sapiens) (UniProt P11473). The experiment in a line: qHTS assay to identify small molecule agonists of the vitamin D receptor (VDR) signaling pathway (AID 743222; calls by dose curve). A digest of the protocol: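 Tox21 cell reporter format: VDR-bla line, 16 h compound exposure in 5% CO2 at 37C, then fluorescence intensity after 2 h with LiveBLAzer B/G FRET substrate.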

Experiment [14] shares this target. Briefly: qHTS assay to identify small molecule antagonists of the vitamin D receptor (VDR) signaling pathway (AID 743223; active = well fitted inhibition curve with a large enough effect in the signal ratio in the repeat runs, not every such curve was filed as active; the % refers to the signal ratio). The gist of the method:
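VDR-bla cells were treated with compound plus 3 nM final 1alpha,25-dihydroxyvitamin D3 for 16 h at 37C. Beta-lactamase reporter read by B/G FRET substrate fluorescence after 2 h at room temperature. qHTS format.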

The target in experiment [15] is Peroxisome proliferator-activated receptor gamma (Homo sapiens) (UniProt P37231). Briefly: qHTS assay to identify small molecule antagonists of the peroxisome proliferator-activated receptor gamma (PPARg) signaling pathway (AID 743191; calls by dose curve; note: series mostly up to about 63 µM; nearly all actives have a fitted effect of over 30% in size). A digest of the protocol: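 GeneBLAzer PPARg UAS-bla HEK293H cells, 5 h post-plating, exposed to compounds 17 h at 37C. LiveBLAzer B/G FRET substrate added for 1 h at room temperature; beta-lactamase reporter read by fluorescence intensity.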

Experiment [16] can be described thus: qHTS assay for small molecule agonists of the antioxidant response element (ARE) signaling pathway - cell viability counter screen (AID 743203; calls by dose curve; note: nearly all actives have a fitted effect of over 55% in size; note: potency is the fitted concentration of half-maximal effect). The gist of the method: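 ATP content via CellTiter-Glo luminescence served as the viability measure. Cells: ARE-bla HepG2, 2,000 per well. Exposure: 16 hrs, 37C/5% CO2.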
Experiment [17] can be described thus: qHTS assay for small molecule activators of the heat shock response signaling pathway - cell viability counter screen (AID 743209). Note: nearly all actives have a fitted effect of over 50% in size. Note: potency is the fitted concentration of half-maximal effect. The gist of the method:
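Compounds dissolved in DMSO were added to overnight-plated HSE-bla HeLa cells and left 5 h at 37 C. Cell viability was quantified by luminescence using CellTiter-Glo.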

A short description of experiment [18]: qHTS assay to identify small molecule that activate the aryl hydrocarbon receptor (AhR) signaling pathway - cell viability counter screen (AID 743086).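 Note: HepG2 liver cells carrying the AhR DRE luciferase reporter; series mostly up to about 70 µM; nearly all actives have a fitted effect of over 45% in size.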 The gist of the method:
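HepG2-AhR-luc (HG2L7.5c1) cells, 4000/well, treated 24 h at 37 C with compound; viability measured as CellTiter-Fluor fluorescence after 30 min in the same wells as the luciferase read.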

For experiment [19], the target named is Peroxisome proliferator-activated receptor gamma (Homo sapiens) (UniProt P37231). Briefly: qHTS assay to identify small molecule agonists of the peroxisome proliferator-activated receptor gamma (PPARg) signaling pathway (AID 743094; active = well fitted activation curve with a large enough effect in the signal ratio in the repeat runs, not every such curve was filed as active; the % refers to the signal ratio). The gist of the method: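 Agonism was assessed in a beta-lactamase reporter system, HEK293H cells with a stably integrated UAS-bla construct under PPARg control; the 17 h treatment at 37C preceded a 1 h room-temperature FRET substrate read.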

Experiment [20] addresses Bile acid receptor (Homo sapiens) (UniProt Q96RI1). The experiment in a line: qHTS assay to identify small molecule antagonists of the farnesoid-X-receptor (FXR) signaling pathway (AID 743217; active = well fitted inhibition curve with a large enough effect in the signal ratio in the repeat runs, not every such curve was filed as active; the % refers to the signal ratio). A digest of the protocol:
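Test compounds are pin-transferred onto FXR-bla HEK 293T cells, then chenodeoxycholic acid is added at 50 uM final. After 16 h at 37 °C, LiveBLAzer B/G substrate is applied for 2 h at room temperature and fluorescence read.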

“And” between values parts separate entries of the source, which are not always exact repeats. Equal values may be shown once. Results filed as inconclusive are left out. The source made the active and inactive calls. Unless noted, calls come from the whole dose curve; as a rule, active = well fitted curve in the direction sought with a large enough effect in the repeat runs; inconclusive = weak or mixed curves; inactive = no such curve, though single readings can be large; an effect the other way counts as inactive or inconclusive.

Chain of Bile acid receptor (Homo sapiens) (Q96RI1 whole entry, looked up): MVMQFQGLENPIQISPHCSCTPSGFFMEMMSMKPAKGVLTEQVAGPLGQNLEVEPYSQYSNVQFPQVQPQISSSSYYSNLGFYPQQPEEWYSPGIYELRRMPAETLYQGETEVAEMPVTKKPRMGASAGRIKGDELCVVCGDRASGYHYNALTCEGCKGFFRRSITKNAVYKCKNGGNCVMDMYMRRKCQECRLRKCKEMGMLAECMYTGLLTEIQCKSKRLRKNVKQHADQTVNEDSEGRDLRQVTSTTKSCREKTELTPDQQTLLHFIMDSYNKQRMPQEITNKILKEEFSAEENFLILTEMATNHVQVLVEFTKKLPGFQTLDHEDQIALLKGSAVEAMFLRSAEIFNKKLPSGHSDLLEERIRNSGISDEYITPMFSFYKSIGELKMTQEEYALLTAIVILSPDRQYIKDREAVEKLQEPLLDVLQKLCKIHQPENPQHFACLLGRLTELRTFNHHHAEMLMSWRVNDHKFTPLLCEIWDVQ
Chain of Peroxisome proliferator-activated receptor gamma (Homo sapiens) (P37231 whole entry, looked up): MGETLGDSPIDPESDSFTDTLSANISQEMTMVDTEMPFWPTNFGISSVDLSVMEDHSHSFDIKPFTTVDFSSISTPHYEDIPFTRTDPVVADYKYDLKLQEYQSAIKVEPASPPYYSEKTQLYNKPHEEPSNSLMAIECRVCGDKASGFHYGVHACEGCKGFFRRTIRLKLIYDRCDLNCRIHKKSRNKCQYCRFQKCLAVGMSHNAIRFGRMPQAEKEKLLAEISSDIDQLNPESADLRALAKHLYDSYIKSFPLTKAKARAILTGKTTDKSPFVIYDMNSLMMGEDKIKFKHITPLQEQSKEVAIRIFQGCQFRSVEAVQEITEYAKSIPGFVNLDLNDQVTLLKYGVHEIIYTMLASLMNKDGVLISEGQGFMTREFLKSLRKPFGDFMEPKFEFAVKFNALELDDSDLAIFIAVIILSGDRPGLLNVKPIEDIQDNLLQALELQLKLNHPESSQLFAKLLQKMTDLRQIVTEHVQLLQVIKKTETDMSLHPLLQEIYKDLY
Chain of Peroxisome proliferator-activated receptor delta (Homo sapiens) (Q03181 whole entry, looked up): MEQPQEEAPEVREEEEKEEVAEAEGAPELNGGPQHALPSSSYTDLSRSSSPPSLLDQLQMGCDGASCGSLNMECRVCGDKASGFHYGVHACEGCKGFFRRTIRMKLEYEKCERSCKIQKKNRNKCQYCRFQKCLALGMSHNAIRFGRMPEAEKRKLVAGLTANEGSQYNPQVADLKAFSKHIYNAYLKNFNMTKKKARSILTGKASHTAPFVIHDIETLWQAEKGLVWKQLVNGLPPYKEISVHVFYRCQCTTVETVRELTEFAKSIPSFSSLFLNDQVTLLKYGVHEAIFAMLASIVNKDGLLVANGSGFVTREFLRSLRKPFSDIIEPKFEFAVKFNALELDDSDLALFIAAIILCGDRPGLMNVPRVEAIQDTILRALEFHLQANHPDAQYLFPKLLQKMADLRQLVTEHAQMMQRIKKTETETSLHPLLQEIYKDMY
Chain of Aryl hydrocarbon receptor (Homo sapiens) (P35869 whole entry, looked up): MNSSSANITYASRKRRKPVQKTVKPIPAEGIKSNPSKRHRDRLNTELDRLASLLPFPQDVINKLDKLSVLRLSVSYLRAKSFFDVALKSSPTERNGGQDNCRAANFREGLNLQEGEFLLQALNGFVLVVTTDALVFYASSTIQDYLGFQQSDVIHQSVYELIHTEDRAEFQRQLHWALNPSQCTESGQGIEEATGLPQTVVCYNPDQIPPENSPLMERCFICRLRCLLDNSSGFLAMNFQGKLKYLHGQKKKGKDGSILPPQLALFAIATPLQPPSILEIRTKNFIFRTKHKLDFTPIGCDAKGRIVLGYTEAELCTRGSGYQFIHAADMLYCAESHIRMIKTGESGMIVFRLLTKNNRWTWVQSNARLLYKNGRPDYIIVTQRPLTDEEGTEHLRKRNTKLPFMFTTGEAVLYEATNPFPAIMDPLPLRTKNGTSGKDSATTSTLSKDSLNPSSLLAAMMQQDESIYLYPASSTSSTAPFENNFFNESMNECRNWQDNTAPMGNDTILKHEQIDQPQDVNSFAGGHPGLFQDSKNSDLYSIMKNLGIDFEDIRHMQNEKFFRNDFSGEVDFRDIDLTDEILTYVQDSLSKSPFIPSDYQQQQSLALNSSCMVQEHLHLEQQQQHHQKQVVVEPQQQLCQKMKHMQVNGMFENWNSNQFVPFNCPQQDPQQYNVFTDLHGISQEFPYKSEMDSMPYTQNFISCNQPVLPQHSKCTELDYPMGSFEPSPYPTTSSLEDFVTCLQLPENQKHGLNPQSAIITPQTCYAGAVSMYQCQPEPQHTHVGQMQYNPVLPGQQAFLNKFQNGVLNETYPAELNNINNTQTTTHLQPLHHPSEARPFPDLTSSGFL
Chain of Vitamin D3 receptor (Homo sapiens) (P11473 whole entry, looked up): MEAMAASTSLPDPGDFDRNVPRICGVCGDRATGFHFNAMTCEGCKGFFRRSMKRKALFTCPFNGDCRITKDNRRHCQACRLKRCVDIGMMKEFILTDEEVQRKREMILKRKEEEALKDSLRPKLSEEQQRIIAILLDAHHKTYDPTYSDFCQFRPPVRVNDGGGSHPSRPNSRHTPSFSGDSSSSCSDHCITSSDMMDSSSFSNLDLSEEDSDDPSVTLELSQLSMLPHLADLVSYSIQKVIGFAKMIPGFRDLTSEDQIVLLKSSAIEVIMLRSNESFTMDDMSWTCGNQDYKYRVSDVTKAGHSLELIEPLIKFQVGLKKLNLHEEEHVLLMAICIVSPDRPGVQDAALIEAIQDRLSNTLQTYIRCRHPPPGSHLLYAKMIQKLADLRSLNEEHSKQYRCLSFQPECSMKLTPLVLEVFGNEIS

As for `SCc1ccccc1`, the Potency entry in experiment [1], in experiment [2], in [3], in experiment [4], in [5] and in [6] was “inactive” each time. The Potency entry in [8], in [9], in [10], in [12] and in experiment [14] was “inactive” throughout. In addition, the result in [7], in experiment [11] and in experiment [13] was inactive.

Regarding `CC(Oc1cccc(Cl)c1)C(=O)O` (centres undefined), the Potency entry in experiment [1], in experiment [2], in [15], in [3], in experiment [4] and in experiment [16] was “inactive” throughout. For the same molecule, the Potency entry in experiment [17], in experiment [6], in experiment [8] and in [9] was “inactive” in each case. Besides, the molecule was classed as inactive in experiment [7], in [11] and in experiment [13].

Take `O=C(Cl)OCCOCCOC(=O)Cl`: the Potency entry in experiment [1], in [2], in experiment [18], in experiment [3], in experiment [17] and in [6] was “inactive” each time. The Potency entry in experiment [12] is “inactive”. Moreover, in experiment [13], the outcome was inactive.

With `O=C(Cc1ccccc1)OCCc1ccccc1`, the Potency entry in experiment [1], in experiment [2], in experiment [19], in [3], in [4] and in experiment [16] was “inactive” each time. The Potency entry in experiment [17], in [5], in experiment [6], in [8], in experiment [9] and in experiment [10] was “inactive” throughout. The Potency entry in [12] is “inactive”. For the same molecule, the molecule was classed as inactive in experiment [7] and in [13].

Regarding `CN(C)N`, the Potency result in experiment [1], in experiment [2], in experiment [19], in [15], in experiment [3] and in experiment [16] was “inactive” each time. In addition, the Potency result in experiment [17], in experiment [8], in experiment [9], in [10], in experiment [12] and in experiment [14] was “inactive” each time. In addition, the call in experiment [7] and in experiment [13] was inactive.

For the molecule `OCCCl`, the Potency result in [1], in experiment [2], in [19], in experiment [15], in [3] and in [4] was “inactive” throughout. Besides, the Potency entry in [16], in experiment [17], in experiment [5], in [6], in experiment [8] and in experiment [10] was “inactive” in each case. Also, the molecule was called inactive in [7], in experiment [11] and in experiment [13].

As to `O=C=NC1CCCCC1`, the Potency result in experiment [1], in [16], in experiment [17], in experiment [5], in [6] and in experiment [9] was “inactive” in each case. The Potency entry in [12] is “inactive”. Besides, the Potency in experiment [2] was 54.6 µM (active). For the same molecule, the call in experiment [7], in experiment [11] and in experiment [13] was inactive.

On to `CC1(C)[C@H](C(=O)O[C@H](C#N)c2cccc(Oc3ccccc3)c2)[C@@H]1C=C(Br)Br`, for which the Potency entry in experiment [1], in [2], in [18], in experiment [3], in [16] and in experiment [6] was “inactive” each time. In addition, the Potency entry in experiment [8] and in [12] was “inactive” throughout.

In the case of `CC[N+]1(C)CCCC(OC(=O)C(O)(c2ccccc2)c2ccccc2)C1` (centres undefined), the Potency entry in experiment [1], in experiment [2], in [19], in experiment [3], in [4] and in experiment [16] was “inactive” in each case. For the same molecule, the Potency result in experiment [17], in experiment [5], in experiment [6], in experiment [8], in experiment [9] and in experiment [10] was “inactive” in each case. Moreover, the Potency result in [12] is “inactive”. Also, in [7], the molecule was called inactive.

As to `O=C1CC[C@@]2(O)[C@H]3Cc4ccc(O)c5c4[C@@]2(CCN3CC2CC2)[C@H]1O5`, the Potency result in experiment [1], in [2], in experiment [18], in experiment [3], in experiment [16] and in [8] was “inactive” in each case. Also, the Potency entry in experiment [20], in [10] and in [12] was “inactive” each time. Besides, the call in experiment [11] was inactive.

Take `CCCBr`: the Potency result in experiment [1], in experiment [2], in [19], in experiment [3], in experiment [16] and in experiment [17] was “inactive” throughout. Moreover, the Potency entry in [5], in experiment [6], in [8], in [20], in experiment [10] and in [14] was “inactive” each time. Also, the molecule was classed as inactive in experiment [11] and in [13].

With `CCOP(=S)(OCC)SCSc1cc(Cl)ccc1Cl`, the Potency result in experiment [1], in experiment [2], in experiment [19], in [3], in [16] and in experiment [17] was “inactive” in each case. Further, the Potency entry in experiment [5], in experiment [6], in [8], in [9], in experiment [10] and in [12] was “inactive” in each case. Moreover, the molecule was called inactive in experiment [7] and in [13].

Regarding `CCCCCCCCCCCC[N+](C)(C)CCOc1ccccc1`, the Potency in experiment [1] is 26.6 µM (active) and 27.3 µM (active); in experiment [3], 21.9 µM (active) and 13.3 µM (active); in experiment [16], 30.6 µM (active) and 29.8 µM (active); in [17], 34.7 µM (active); in experiment [8] it was 17.4 µM (active); in [10], 24.6 µM (active). For the same molecule, the Potency in [12] was 49 µM (active). In experiment [2], the Potency result was “inactive”. Further, the call in experiment [13] was inactive.
